The values that follow come from PubChem BioAssay (NCI).

This is part of a sample that, as a whole, favours compounds with a hit. Of some 83,000 tested, about 20% had one in any assay.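 Interpretation: 100, growth as untreated; towards 0, rising growth inhibition; 0, no net growth; 0 to -100, cell death. Compounds scoring below 10 were considered active.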 Unmarked numbers belong to inactive results. Active and inactive are the calls of the source.

This test has as its system SK-OV-3 ovarian. The experiment in a line: NCI-60 one-dose screen, 48 h (100 = growth as untreated, 0 = no growth, -100 = all killed). Particulars: 10 µM unless noted. As for the experimental part:
Growth inhibition of the SK-OV-3 human tumor cell line is measured as a screen for anti-cancer activity. Cells are grown in 96 well plates and exposed to the test compound for 48 hours. Compounds are tested at a single concentration, which is 10^-5 M for most compounds. The reported endpoint is percent growth (GI% or GIPRCNT), where numbers from 0 - 100% represent growth inhibition, and numbers from -100% - 0 represent cell death. For example, a value of 40 represents 60% growth inhibition. A value of 0 means no net growth occurred over the course of the experiment. A value of -40 indicates 40% of cells at the beginning of the experiment died by the end of the experiment. A value of -100 means all cells are dead at the end of the experiment.
NCI-60 Human Tumor Cell Lines Screen was performed using the standard one-dose NCI protocol, which is described in more detail at https://dtp.cancer.gov/discovery_development/nci-60/default.htm.
Compounds with GIPRCNT values below 10 were considered active. Activity score was based on GIPRCNT using the following formula: […]
Score is 0 for GIPRCNT values of 100 or above, 50 for GIPRCNT values of 0, and 100 for GIPRCNT values of -100.
Take `CC(N)Cc1ccc(O)cc1` (stereo not given): the growth was 105%.

Consider `N#[N+]c1cnc([O-])[nH]c1=O`, for which the growth is 94%. On to `CCN1CC2(CN(CC)C1=S)C(=O)NC(=O)NC2=O`, for which the growth is 97.4%. The figure for `CC1([N+](=O)[O-])COP(=O)(Nc2ccc(F)cc2)OC1` (stereo not given) is 101%; for `c1ccc([As]=[As]c2ccccc2)cc1` (stereo not given) it is 27.5%; for `CCC1CN1P(=O)(OCCOC)N1CC1CC` (stereo not given) it is 118%.

In the case of `COc1ccc2c(c1)NC1=C(C(=O)OC1)C2c1cc(OC)c(OC)c(OC)c1` (stereo not given), the growth is 36.9%.

Take `O=[N+]([O-])c1ccc(F)c([N+](=O)[O-])c1F`: the growth is 105%. The figure for `CCC[CH2][Sn]1([CH2]CCC)[O]C(=O)c2cccc([N+](=O)[O-])c2C(=O)[O]1` is 12.2%; for `CC(=O)O[C@H]1CCC2C3CCC4=C/C(=N/O)CCC4(C)C3CCC21C` (stereo not given in full) it is 104%. Regarding `COc1cc2c(cc1OC)CN(C)C(C)C2` (stereo not given), the growth was 103%. The figure for `CC(C)(C)[Si](C)(C)OC1[C@@H](O[Si](C)(C)C(C)(C)C)[C@@H](CNC(=O)NC(=O)CF)O[C@H]1n1cnc2c(NC(=O)Nc3ccccc3)ncnc21` (stereo not given in full) is 89.3%. On to `CN=C(NN)NN`, for which the growth is 110%.

Regarding `CC1(C)N=C(N)N=C(N)N1c1ccc(OCCCCNC(=O)Nc2cccc(S(=O)(=O)F)c2)c(Cl)c1`, the growth is 77.9%. The figure for `NCCc1cc(O)c(O)cc1O` is 99%.

With `OC1CCCCC1N1CCC(c2ccccc2)CC1` (stereo not given), the growth was 104%.

As to `COc1ccc(NP2(=O)OCC(C)(N)CO2)cc1` (stereo not given), the growth was 103%. For `O1[As]2O[As]3O[As]1O[As](O2)O3`, the growth is 38%.

As for `COc1ccccc1N1CCN(CCc2c[nH]c3cc4c(cc23)OCO4)CC1`, the growth was 104%. The figure for `Cc1cc(N(CCCl)CCCl)ccc1C=Nc1ccc2ccccc2c1` is 80.9%; for `O=C1C=CC(=O)C2C1C1(Cl)C(Cl)=C(Cl)C2(Cl)C1(Cl)Cl` (stereo not given) it is 71%. With `CNC(=O)Oc1cccc(N(C)C)c1`, the growth is 99.7%.

For the compound `Oc1ccc2c3c1O[C@H]1c4[nH]c5ccccc5c4C[C@@]4(O)C(C2)N(CC2CC2)CC[C@]314`, the growth was 103%. With `Cc1cc(NC(=O)/C=C/c2ccc([N+](=O)[O-])cc2)ccc1S(=O)(=O)F`, the growth was 99.9%. The figure for `S=P(Nc1ccccc1)(Nc1ccccc1)c1ccccc1` is 108%; for `Nc1ncnc2c1c(C(=O)NO)cn2C1OC(CO)C(O)C1O` (stereo not given) it is -18.2% (active); for `O=C(CCc1ccco1)NC1CCN(CC2(c3ccc(Cl)cc3)CCC2)CC1` it is 13.8%. The figure for `CC(=O)[O][Hg][c]1nc2c(c(=O)n(C)c(=O)n2C)n1C` is 115%; for `O=S(=O)(Cl)c1ccccc1` (tested in a mixture with another compound) it is 102%. Consider `CO[C@@H]([CH2][Hg][S]C#N)[C@@H]([CH2][Hg][S]C#N)OC`, for which the growth is 119%. As for `CSc1ccccc1NP1(=O)OCC(C)([N+](=O)[O-])CO1` (stereo not given), the growth is 98.2%.

In the case of `CCCCCCCC(=O)OCC/C=C/C1OC1C1OC(=O)/C=C\C=C\c2nc(oc2C)/C=C(/C)CCC2OC2C1OC(=O)NC(C)=O` (stereo not given), the growth was -38.5% (active).

Take `N#Cc1ncc(/N=C/c2ccc(N(CCCl)CCCl)cc2)s1`: the growth is 78.5%. The figure for `CCN(CC)CCOc1c(C(C)C)cccc1C(C)C` is 112%. The figure for `O=C(O)CC(Br)C(=O)CBr` (stereo not given) is 106%. The figure for `C[C@@H]1CC[C@@H]2[C@@H]1[C@H](OC(=O)/C=C/C1CCCCC1)[C@]1(C3CCCCC3)C[C@@H](OC(=O)CO)[C@@]2(C)O1` is 69%. Take `CC(=O)[O][Hg][CH2]C1(C)COC(C)([CH2][Hg][O]C(C)=O)CO1` (stereo not given): the growth is 103%. As to `Cc1cccc(N=C2c3cc([N+](=O)[O-])ccc3-c3c2cc([N+](=O)[O-])cc3[N+](=O)[O-])c1`, the growth was 119%. In the case of `CCC(CC)(c1ccccc1)C(OC(N)=O)c1ccccc1` (stereo not given), the growth is 66.5%. The figure for `COc1cc(C2(C#N)CCN(C)CC2)cc(OC)c1OC` is 105%.
